PubChem BioAssay (NCI)
Compounds without any hit were thinned out: in the full panel of roughly 79,000, 15% have a hit. Values without a mark were called inactive. Calls of active or inactive are those of the source. Rule as the data show it: active = growth inhibition above about 70%; inactive = the rest.

Columns and labels:
[1] = NCI Yeast Anticancer Drug Screen. Data for the rad50 strain (AID 155);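 also: 0% = growth of vehicle-only cultures of the same strain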; conditions: S. cerevisiae rad50 strain growth inhibition; at 50.0 µM; hits give high values
How it was run: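 DNA repair mutant yeast, compound exposure, growth read-out; inhibition is taken relative to vehicle.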

[2] = NCI Yeast Anticancer Drug Screen. Data for the mec2-1 strain (AID 157); conditions: S. cerevisiae mec2-1 strain, at 50.0 µM, hits give high values
How it was run: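 Mutant yeast (mec2-1) grown with compound; growth inhibition relative to vehicle control reported.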

[3] = NCI Yeast Anticancer Drug Screen. Data for the sgs1 mgt1 strain (AID 161);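 also: 0% = growth of cultures given vehicle only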; conditions: S. cerevisiae sgs1 mgt1 strain, at 50.0 µM, hits give high values
How it was run: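 This yeast growth screen uses a strain with defined DNA-repair lesions; compound-treated growth is compared with vehicle-treated growth.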

[4] = NCI Yeast Anticancer Drug Screen. Data for the cln2 rad14 strain (AID 165);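 also: 0% = growth equal to vehicle treated cultures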; conditions: S. cerevisiae cln2 rad14 strain, at 50.0 µM, hits give high values
How it was run: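 Readout is yeast growth inhibition versus vehicle-treated controls, using a strain with cln2 and rad14 alterations exposed to compound.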

[5] = NCI Yeast Anticancer Drug Screen. Data for the bub3 strain (AID 167); conditions: S. cerevisiae bub3 mutant strain, at 50.0 µM, hits give high values
How it was run: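 In this screen, a yeast mutant lacking normal mitotic checkpoint function is challenged with compound. Relative growth versus vehicle gives the inhibition value.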

[6] = NCI Yeast Anticancer Drug Screen. Data for the mlh1 rad18 strain (AID 175); conditions: S. cerevisiae mlh1 rad18 strain growth inhibition; at 50.0 µM; hits give high values
How it was run: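 Genetically defined yeast (DNA repair-deficient) exposed to compounds; growth inhibition determined relative to vehicle.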

Row | SMILES | growth inhibition [1] [%] | growth inhibition [2] [%] | growth inhibition [3] | growth inhibition [4] [%] | growth inhibition [5] [%] | growth inhibition [6]
1 | CCCCN1C(=O)C(=O)N(CCc2ccc(OC)c(OC)c2)C1=O | 28 | 5.8 | 11.9% | 18.7 | 1.35 | 18.1%
2 | CN(C)c1ccc([N+](=O)[O-])cc1 | -76.2 | -24 | -61.6% | -43.1 | -9.2 | -57.4%
3 | NCC1(N2CCOCC2)C2CCCC21CNc1ccccc1 (stereo unspecified) | -37.2 | -46.1 | -16% | -4.65 | -35.1 | -21%
4 | CN(CC(O)CN1CCCc2ccccc21)C1CCCCC1 (stereo unspecified) | -5.8 | 0.25 | 17.9% | -16 | 46 | 19.2%
5 | O=C(O)C1CC1(C(=O)O)C(=O)O (stereo unspecified) | 9.75 | 4.05 | -6.95% | 3.45 | -0.05 | -1.1%
6 | CC1(C)OC(=O)CC2(C)OC12 (stereo unspecified) | -8 | -52.3 | -11.2% | -16.4 | -5.9 | -19.2%
7 | CCCCNc1ccc(Cl)cc1 | 0.75 | -5.4 | -16.7% | -27.9 | -15.5 | -15.6%
8 | COc1ccccc1CNCCCCCCNCCSSCCNCCCCCCNCc1ccccc1OC | 6.55 | 5.1 | 7.4% | -36.7 | -2.35 | 32.5%
9 | COC(SC)(SC)c1cc(-c2c(Cl)cccc2Cl)no1 | -7.25 | -7.55 | -3.1% | 4.3 | 27.6 | -4.15%
10 | COC(=O)OC(C#N)c1cccc([N+](=O)[O-])c1 (stereo unspecified) | 15.8 | 8.8 | 6.2% | -13.7 | -3.9 | 9%
11 | O=C(O)c1cc(-c2ccccc2)ccc1O | 27.8 | -70.3 | 12.6% | 25.2 | -2.6 | 46.6%
12 | C=CC1CNCCC1CCC(=O)c1ccnc2ccc(OC)cc12 (stereo unspecified) | 7.75 | -9.6 | -1.2% | 5.85 | 1.15 | 4.4%
13 | Cn1c(=O)c(-c2ccccc2)cc2ccccc21 | -9.9 | -12.9 | -3.85% | -1.95 | -1.15 | -16.6%
14 | NC(=O)c1nnc2c(F)cccc2c1N | -39.2 | -29.4 | -15.3% | -0.8 | -27.2 | -24.6%
15 | O=C1c2cccc(S)c2C(=O)c2cccc(S)c21 | -21.5 | -11.3 | -9.75% | 4.7 | 5.35 | -15.5%
16 | CC(C)NC(=O)OCc1nnn2c1CCC2 | -6.9 | 0.05 | -12.5% | -22.7 | -0.05 | -4.05%
17 | CC(=O)Nc1ccc2c(c1)C(=O)c1cc(Cl)ccc1-2 | 0.25 | -6.05 | 5.75% | -28.1 | -2.05 | -9.35%
18 | CCC(=O)CC(C)=O.CCC(=O)CC(C)=O.[Cu] | -10.3 | 19.4 | 5.5% | -31 | -2.2 | 14.2%
19 | CCCC1(CCC)NC(=O)N(CC(N)=O)C1=O | 7.45 | 0.1 | -9.5% | -20.6 | -9.1 | 16.1%
20 | COc1ccc2c(=O)c([Se]c3coc4cc(OC)ccc4c3=O)coc2c1 | 7.2 | -17.1 | 3.15% | -52.5 | -23.1 | 3.25%
21 | CC(=O)NNC(=O)NCCCCCCNC(=O)NNC(C)=O | 16.1 | 20.2 | 25.4% | 16.2 | 17.9 | 26.5%

Row | SMILES | growth inhibition [1] [%] | growth inhibition [2] [%] | growth inhibition [3] | growth inhibition [4] [%] | growth inhibition [5] [%] | growth inhibition [6]
22 | COC(=O)Nc1nc2ccc(-n3c(C)nc4ccccc4c3=O)cc2[nH]1 | 10.8 | -0.45 | 6.35% | 8.5 | 4.95 | 15.8%
23 | COC(=O)/C=C1\C(=O)N(C(C)=O)c2ccccc21 | 12.3 | 16.1 | 72.2% (active) | 40.1 | 50.6 | 76.4% (active)
24 | CC(C)(C)OC(=O)NC(CCCCNC(=O)OCc1ccccc1)C(=O)NCCNc1ccc(NCCNC(=O)C(CCCCNC(=O)OCc2ccccc2)NC(=O)OC(C)(C)C)c2c1C(=O)c1ccccc1C2=O (stereo unspecified) | -3.7 | 0.1 | -27.4% | -1.4 | -31.6 | -52.8%
25 | CCCCCCCC/C=C\CCCCCCCC(=O)OC(C)CC(=O)N(C)C (stereo unspecified) | -18.1 | -23.4 | 10.6% | -6.55 | -11.6 | 3.95%
26 | O=C1C(O)=C(c2ccccc2)C(=O)N1c1ccccc1 | -25.2 | -9.05 | -11.7% | -62.5 | 6.65 | 9.5%
27 | CC1=C(C(=O)CC(=O)C(=O)NC2C3CC4CC(C3)CC2C4)Sc2ccccc2N1 (stereo unspecified) | -33.5 | -0.15 | -2.6% | 8.8 | -0.6 | -21%
28 | O=C(O)CCC(=O)NC(c1ccccc1)(c1ccccc1)c1ccccc1 | -17.4 | -9.45 | -0.15% | -37.1 | 3.2 | 3.1%
29 | Cc1ccc(NC(=O)CCSC(=O)Nc2ccc(C)cc2)cc1 | -1.2 | -2.65 | -7.05% | 21.2 | 8.1 | 7.9%
30 | COC(=O)c1[nH]c(=O)[nH]c(=S)c1N | 7.75 | 21 | -10.6% | -20.6 | -17.8 | -15.8%
31 | CC1=CC(C)(C)N=C2SC(c3ccc(N)cc3)=NN12 | 25 | 1.7 | 3.55% | 5.9 | 18.5 | 28.4%
32 | C=Cc1ccc(S(N)(=O)=O)cc1 | -7.45 | 15.4 | -7.55% | -16.6 | -12.7 | -2.25%
33 | COc1ccc2c(=O)c(S)coc2c1 | 35.8 | 36.5 | 22.3% | 9 | -1.15 | 41%
34 | CC(CC#N)NC(=O)C1CCC(N)=N1 (stereo unspecified) | -14.3 | -18.2 | -8.95% | 1.4 | -7.35 | -9.9%
35 | [N-]=[N+]=NC[C@H]1OCO[C@H](CN=[N+]=[N-])[C@H]2OCCOCCOc3ccccc3OCCOCCO[C@@H]21 | -13.2 | -9.65 | -11.6% | -15.6 | -30.9 | -18.1%
36 | CC(=O)Nc1cc2ccccc2oc1=O | -5.5 | -25.1 | -4.65% | 2.25 | -11.8 | 0.75%
37 | Cc1cc(C(=O)N/N=C/c2cc(Cl)cc(Cl)c2O)c2cc(Br)ccc2n1 | 61.5 | 25.4 | 54% | 15.9 | -0.2 | 45%
38 | CC1C(O)=C(O)c2ccccc2N1O (stereo unspecified) | -9.15 | -11.1 | -8.6% | 12.5 | -6.25 | -10.7%
39 | O=[N+]([O-])c1ccc(OS(=O)(=O)c2ccccc2)cc1 | -3.25 | 7.9 | -5.35% | -3.95 | 4.05 | 9.65%
40 | NCCCNC1CCCCC1 | 8.8 | -27.9 | 2.55% | -0.45 | 1.7 | 12.8%
41 | CC/C(=N\N=C(/CC)c1ccc[nH]1)c1ccc[nH]1 | 36.8 | -23.8 | 10.2% | 5.9 | 23.3 | 9.25%
